This is part of a sample that, as a whole, favours compounds with a hit. Of some 79,000 tested, about 15% had one in any assay. Values without a mark were called inactive. Active and inactive are the calls of the source. Cut-off read from the data, not from the text of the source: active = growth inhibition above about 70%; inactive = the rest.
Assays:
[1] = NCI Yeast Anticancer Drug Screen. Data for the rad50 strain (AID 155);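 note: 0% = growth of vehicle-only cultures of the same strain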; settings: S. cerevisiae rad50 strain growth inhibition; at 50.0 µM; hits give high values
In short: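 Compounds were tested on a yeast strain with an engineered DNA damage repair alteration; the reported value is growth inhibition normalised to vehicle treatment.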

[2] = NCI Yeast Anticancer Drug Screen. Data for the mec2-1 strain (AID 157); settings: S. cerevisiae mec2-1 strain, at 50.0 µM, hits give high values
In short: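 Test agents were screened against the mec2-1 yeast strain, with defined DNA repair or cell cycle alteration. Growth was scored as inhibition against vehicle-only controls.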

[3] = NCI Yeast Anticancer Drug Screen. Data for the sgs1 mgt1 strain (AID 161);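 note: 0% = growth of cultures given vehicle only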; settings: S. cerevisiae sgs1 mgt1 strain, at 50.0 µM, hits give high values
In short: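 Genetically altered yeast, compound exposure, growth inhibition relative to vehicle.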

[4] = NCI Yeast Anticancer Drug Screen. Data for the cln2 rad14 strain (AID 165);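 note: 0% = growth equal to vehicle treated cultures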; settings: S. cerevisiae cln2 rad14 strain, at 50.0 µM, hits give high values
In short: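 Growth of compound-exposed yeast (cln2 rad14 genotype) measured and expressed as inhibition relative to vehicle.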

[5] = NCI Yeast Anticancer Drug Screen. Data for the bub3 strain (AID 167); settings: S. cerevisiae bub3 mutant strain, at 50.0 µM, hits give high values
In short: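 Growth of a checkpoint-deficient yeast mutant is measured after compound exposure. Values represent inhibition relative to vehicle.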

[6] = NCI Yeast Anticancer Drug Screen. Data for the mlh1 rad18 strain (AID 175); settings: S. cerevisiae mlh1 rad18 strain growth inhibition; at 50.0 µM; hits give high values
In short: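 In this whole-cell yeast screen, a strain with altered DNA damage repair is challenged with compound, and its growth is measured against matched vehicle-treated controls.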

Structure (SMILES)	growth inhibition [1]	growth inhibition [2]	growth inhibition [3]	growth inhibition [4]	growth inhibition [5]	growth inhibition [6]
CCCCN=C=C(c1ccccc1)c1ccccc1	22%	12.5%	-0.85%	-35.8%	-7.75%	-15.1%
CC1CCC(=O)N1c1ccc(N)cc1 (centres undefined)	-19%	-15.5%	-15.2%	11.2%	-23.3%	10.1%
NC(=O)N1CCCC1=O	-18.4%	-18.9%	-20.8%	-8.5%	-11.3%	-20.9%
COc1ccc2c(c1)CCCN2	-3.4%	-23%	-4.05%	-20.1%	-13.3%	3.65%
CCOC(=O)c1csc(N)n1	-24.5%	7.35%	-15.1%	-39.6%	-9.7%	-18.3%
CCCCCCCCCCCC(=O)N/N=C/c1ccccc1OC	-0.65%	7.25%	-10.3%	-18.8%	4%	12.6%
N=C1C(O)=CC(=O)C(O)=C1C(=O)O	-9.1%	3.9%	0%	1.95%	-13%	3.7%
Nc1n[n+]([O-])c2cc([N+](=O)[O-])ccc2[n+]1[O-]	85.1% (active)	87.9% (active)	84.7% (active)	79.7% (active)	75.9% (active)	68%
CCOc1nc(N)nc(C)c1N=Nc1ccc(O)cc1	-5.7%	6.2%	0.85%	-43%	-2.4%	-0.4%
Nc1nc(N)nc(COc2ccccc2Cl)n1	6.5%	8.5%	8.35%	9.4%	15.2%	13.2%
C1CSCC2(COC2)CS1	13%	13.6%	-9.65%	5%	-1.55%	14.2%
CC(=O)OCC(OC(C)=O)C(OC1OC(COC(C)=O)C(OC(C)=O)C(OC(C)=O)C1OC(C)=O)C(OC(C)=O)c1cnn(-c2ccccc2)n1 (centres undefined)	-10.7%	-0.1%	-8.15%	-19.4%	-2.65%	-5.75%
CSC(=NC(=O)c1c(Cl)cccc1Cl)SC	21.8%	14.2%	40.2%	11.3%	42.4%	31.9%
O=C1CCCCC1CO (centres undefined)	-0.1%	1.5%	-0.65%	-5.5%	1.4%	2.3%
Cc1cc(C)cc(Sc2c([N+](=O)[O-])ncn2C)c1	7.65%	19.3%	-16.7%	21.1%	29.2%	39.7%
CC1(C)CC2(CC3(C1)SCCS3)SCCS2	-11.2%	-5.25%	-8.8%	5.45%	-5.8%	1.35%
OCC1OC(n2ncc3c(Nc4ccccc4)ncnc32)C(O)C1O (centres undefined)	17.1%	18.3%	6.75%	-5.7%	6.9%	17.9%
O=C1C(c2ccccc2)=[N+]([O-])c2cc([N+](=O)[O-])ccc21	-15.8%	5.65%	13.8%	23.2%	14.8%	36%
CCCCC1(CC)COC2(CCCC2)OC1	18.6%	2.25%	-11.6%	3.2%	-9.7%	12.4%
Cc1cc(Cl)ccc1NC(=O)C1C(=O)C(=O)N(c2ccc(Cl)cc2C)C1=O (centres undefined)	7.4%	-2.3%	14.8%	13.4%	-18.2%	17.2%

Structure (SMILES)	growth inhibition [1]	growth inhibition [2]	growth inhibition [3]	growth inhibition [4]	growth inhibition [5]	growth inhibition [6]
Cc1cc(OC(=O)Nc2cccc(Cl)c2C)ccc1[N+](=O)[O-]	1.35%	53.4%	25.6%	3.95%	48.9%	1.7%
CCCCNC(=O)OCCN=c1c2ccccc2ccc2ccccc12	-25.6%	-31.4%	-9.95%	2.8%	-1.3%	-15.4%
CCCOC(=O)c1ccc(Cl)c(Cl)c1	10.6%	7.85%	2.5%	-58.2%	-6.15%	5.9%
Brc1nc2c3ccccc3ncn2c1Br	45.2%	-3.05%	21.3%	-4.25%	1.7%	23.3%
CCCCCC[C@H](C/C=C\CCCCCCCC(=O)OCCCC)OC(C)=O	-14.7%	0.2%	-10.2%	-14.2%	-29.4%	-8.8%
O=NN1C2CCCCC2C2CCCCC21 (centres undefined)	-9%	20.5%	-14.7%	-5.25%	26.2%	3.8%
CCN(CC)CCOC(=O)Cc1ccc2c(=O)cc(-c3ccc(C)cc3)oc2c1	7.75%	-18.4%	-13.6%	0.75%	-1.55%	-54.5%
O=C(O)/C=C/C(=O)Nc1cc(Cl)cc2c1-c1c(Cl)cc(Cl)cc1C2=O	30.9%	8.95%	31.6%	-52.6%	-4%	4.25%
O=C(CC(=O)N1N=C(N(c2ccccc2)c2ccccc2)CC1c1ccccc1)Nc1ccccc1 (centres undefined)	17.1%	6.4%	-2.1%	8.3%	-0.35%	0.1%
COc1cc([C@@H]2c3cc4c(cc3[C@H](OC3OC5COC(C(C)C)OC5C(O)C3O)C3COC(=O)[C@@H]32)OCO4)cc(OC)c1OC (some centres undefined)	11.6%	46.7%	31%	3.2%	9.25%	-41.8%
Cc1cccc(Cl)c1N	-5.55%	-7.95%	6.9%	3.15%	-2.4%	-3.15%
S=c1[nH]nc2nc3c4ccccc4c4ccccc4c3nn12	53.7%	22.8%	10.3%	14.2%	21.2%	25.7%
COc1cc(CCNC(=O)CC(C)C)ccc1OCc1ccccc1	-14.9%	-27%	1.35%	-30.5%	-11.9%	-15.9%
NCCSSC/C=C\CSSCCN	2.65%	1.5%	-24.1%	16.2%	-15.8%	-12.9%
Cc1ccc(S(=O)(=O)N2CCC(C(=O)O)(c3ccccc3)CC2)cc1	-14.9%	-0.9%	-35.4%	-88.5%	-56.2%	-9.45%
CCN(C)c1ccccc1	-5.8%	-27.8%	-3.2%	-31.9%	-6.6%	11.2%
CCCCCCCCCCCCCCCCCC/C(CC)=N/Nc1ccc([N+](=O)[O-])cc1[N+](=O)[O-]	-21.1%	3.7%	-12.2%	-25.1%	11.2%	5.55%
C/C(=N/NC(N)=O)c1ccc(C)o1	1.85%	-3.55%	-4.4%	-0.75%	1.55%	0.35%
O=C1C2=C(Nc3cc(Cl)ccc3N2)OC1c1c[nH]c2ccc(COc3ccccc3)cc12 (centres undefined)	-22.4%	6.6%	-1.55%	30.4%	-15%	-4.1%

— PubChem BioAssay (NCI)
